Experimental findings from PubChem BioAssay are described below.

This assay deals with Epidermal growth factor receptor (Homo sapiens) (UniProt P00533). The experiment in a line: compounds binding epidermal growth factor receptor – biochemical, small-molecule microarray, 635 nm fluorescence, primary screen (AID 1104).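 Note: score merges 667 nm emission intensity with spot signal to noise over triplicate slides.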 As to conditions: EGFR binding, higher = more signal.
Sequence of Epidermal growth factor receptor (Homo sapiens) (P00533 whole entry, looked up): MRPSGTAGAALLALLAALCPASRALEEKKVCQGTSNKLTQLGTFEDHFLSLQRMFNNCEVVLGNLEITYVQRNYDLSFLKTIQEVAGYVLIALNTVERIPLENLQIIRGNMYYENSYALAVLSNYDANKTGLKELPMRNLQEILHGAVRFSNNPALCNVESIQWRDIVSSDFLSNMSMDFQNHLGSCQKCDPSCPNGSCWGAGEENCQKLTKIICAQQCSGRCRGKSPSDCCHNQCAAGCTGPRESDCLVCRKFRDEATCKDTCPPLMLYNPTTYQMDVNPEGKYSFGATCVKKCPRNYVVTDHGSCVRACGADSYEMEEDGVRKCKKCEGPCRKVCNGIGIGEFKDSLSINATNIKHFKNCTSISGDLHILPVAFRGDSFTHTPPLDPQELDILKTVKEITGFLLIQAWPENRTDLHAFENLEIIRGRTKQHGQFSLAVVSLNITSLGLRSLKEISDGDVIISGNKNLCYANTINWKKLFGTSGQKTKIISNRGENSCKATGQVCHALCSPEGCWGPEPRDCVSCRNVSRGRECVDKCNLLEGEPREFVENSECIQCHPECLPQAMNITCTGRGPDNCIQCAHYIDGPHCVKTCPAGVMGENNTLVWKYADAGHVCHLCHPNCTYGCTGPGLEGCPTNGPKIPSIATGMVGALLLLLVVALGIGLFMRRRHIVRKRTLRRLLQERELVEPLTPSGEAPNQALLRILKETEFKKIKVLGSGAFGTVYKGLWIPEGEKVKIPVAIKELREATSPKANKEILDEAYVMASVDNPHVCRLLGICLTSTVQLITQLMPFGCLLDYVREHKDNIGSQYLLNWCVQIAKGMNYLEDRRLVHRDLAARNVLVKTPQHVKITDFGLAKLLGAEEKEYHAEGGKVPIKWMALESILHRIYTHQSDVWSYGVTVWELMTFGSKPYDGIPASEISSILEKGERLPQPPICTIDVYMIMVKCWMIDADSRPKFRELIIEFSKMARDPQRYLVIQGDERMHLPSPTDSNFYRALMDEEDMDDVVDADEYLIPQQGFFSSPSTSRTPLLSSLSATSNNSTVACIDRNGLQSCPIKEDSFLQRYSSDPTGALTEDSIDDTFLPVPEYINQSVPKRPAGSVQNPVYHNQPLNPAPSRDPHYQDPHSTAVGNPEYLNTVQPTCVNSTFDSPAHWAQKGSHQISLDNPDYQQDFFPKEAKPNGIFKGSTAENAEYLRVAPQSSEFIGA
Consider `CC(C)(C)N1CC=CC23O[C@@H]4/C=C\CCCOC(=O)C4[C@H]2C(=O)N(CCCO)[C@@H]3C1=O` (stereo partly specified), for which the composite z-score is -1.33.

`Cc1ccc(S[C@]2(C(=O)NCCCN(C)C)CC(=O)N(C3Cc4ccccc4C3)[C@@H]2c2ccc(CO)cc2I)cc1` registered a composite z-score of -0.487.

`CCOc1cc(C(O)C2C=CC3C(=O)N(c4ccccc4)C(=O)C3N2Nc2ccccc2F)ccc1O` (stereo unspecified) displayed a composite z-score of 0.232.

Molecule `Cc1ccc(F)cc1S(=O)(=O)N[C@H]1CCN(Cc2ccc(OC(C)C)cc2)C1` came in with a composite z-score of -0.437.

In turn, `COC(=O)C(CC#Cc1ccc2c(c1)[C@]1(C(=O)N2)[C@H](c2ccc(OCCO)cc2)N2[C@H](c3ccccc3)[C@H](c3ccccc3)OC(=O)[C@H]2[C@@H]1C(=O)N1CCCCCCC1)C(=O)OC` gave a composite z-score of 1.64.

In the case of `[N-]=[N+]=Nc1ccccc1C[C@]1(C(=O)N2CCOCC2)N=C(c2ccc(OCCCO)cc2)O[C@H]1c1ccccc1N=[N+]=[N-]`, the composite z-score worked out at 0.857.

The molecule `O=C(NC1CC1)[C@@H]1c2ccccc2C(=O)N(Cc2ccc(OC(F)(F)F)cc2)[C@H]1c1ccc(CO)cc1` displayed a composite z-score of 0.0972.

For `CN(C)CCCC[C@@H]1NC(=O)[C@H]2C[C@@H](C(=O)O)[C@@H](c3ccc(O)cc3)N2C1=O`, the composite z-score was found to be 1.85.

`CO[C@H]1O[C@H](CO)[C@@H](OC(=O)Nc2ccccc2)[C@H](OC(=O)Nc2ccccc2)[C@H]1OC(=O)Nc1ccccc1` registered a composite z-score of 0.0428.

Take `[N-]=[N+]=NCc1ccccc1[C@@H]1OC(c2ccc(OCCCO)cc2)=N[C@]1(Cc1ccccc1N=[N+]=[N-])C(=O)O`: the composite z-score was determined as 0.268.

Regarding `CC(C)=CCCC(C)=CC(O)C1C=CC2C(=O)NC(=O)C2N1Nc1ccc(Cl)cc1Cl` (stereo unspecified), the composite z-score was 0.542.

The molecule `CC(C)C(=C=CC[C@H](O)c1ccccc1OCCO)C[C@H](O)c1cc(Cl)cc(Cl)c1O` returned a composite z-score of -0.172.

As to `COc1ccc(C(=O)Nc2ccc3c(c2)[C@@]2(O[C@H](CCO)[C@@H]([Si](C)(C)c4ccc(OC)cc4)[C@@H]2C)C(=O)N3Cc2ccccc2)cc1`, the composite z-score stood at 0.252.

For `CC(C)(C)OC(=O)CC[C@@]1(C(=O)NCCN2CCOCC2)N=C(c2ccc(OCCCO)cc2)O[C@@H]1c1ccccc1CN=[N+]=[N-]`, the composite z-score is -0.088.

`CC(C)C(CO)N1C(=O)[C@@H]2C3C(=O)OCCC/C=C\[C@H]3OC23C=CCN(Cc2ccccc2)C(=O)[C@@H]13` (stereo partly specified) returned a composite z-score of -1.01.

In turn, `COC(=O)C(CC#Cc1ccc2c(c1)[C@]1(C(=O)N2)[C@H](C(=O)N2CCc3cc(OC)c(OC)cc3C2)[C@H]2C(=O)O[C@H](c3ccccc3)[C@H](c3ccccc3)N2[C@@H]1c1ccccc1OCCO)C(=O)OC` gave a composite z-score of 0.529.

`CC(C)=CCCC=C(C)C(O)C1C=CC2C(=O)N(c3ccccc3)C(=O)C2N1Nc1ccc(C#N)cc1` (stereo unspecified) showed a composite z-score of 0.411.

As to `C=CCC(OC(C)=O)[C@@H]1[C@@H](N(Cc2cccc3ccccc23)C(=O)Cc2ccc(OC)cc2)c2cc(OCCCO)ccc2N1C(=O)Cc1ccc2ccccc2c1` (stereo partly specified), the composite z-score was 0.0289.

Molecule `CN1C(=O)C2C=CC(C(O)c3ccc(-c4ccccc4)s3)N(NC(=O)OC(C)(C)C)C2C1=O` (stereo unspecified) returned a composite z-score of 0.609.

`COC(=O)[C@@]1(Cc2ccccc2)N=C(c2ccc(OCCCO)cc2)O[C@H]1c1ccccc1CN=[N+]=[N-]` had a composite z-score of -0.0505.

For `COc1ccc([Si](C)(C)[C@H]2[C@H](CC(=O)N3Cc4ccccc4C[C@H]3CO)O[C@@]3(C(=O)N(C)c4ccccc43)[C@@H]2C)cc1`, the composite z-score amounted to 1.01.

In the case of `C=CCC(OC(C)=O)[C@@H]1[C@@H](N(Cc2cc3ccccc3o2)C(=O)c2cccc3ccccc23)c2cc(OCCCO)ccc2N1C(=O)c1ccc2ccccc2n1` (stereo partly specified), the composite z-score stood at 0.3.

Molecule `CCOC(=O)C[C@H]1[C@H](OC(=O)c2ccccc2-c2ccccc2)[C@@H](NC(=O)C2CCCCC2)c2cc(OCCCO)ccc2N1C(=O)c1ccc2ccccc2n1` returned a composite z-score of 0.27.

In turn, `O=C1C2C=CC(C(O)C3CCCCC3)N(n3cnnc3)C2C(=O)N1Cc1ccccc1` (stereo unspecified) gave a composite z-score of 0.0887.

With `C=CCOC(=O)[C@@H]1[C@H]2C(=O)O[C@H](c3ccccc3)[C@H](c3ccccc3)N2[C@H](c2ccc(OCCOC(=O)[C@H]3C[C@H]4C(=O)N[C@@H](CCCCN(C)C)C(=O)N4[C@H]3c3ccc(O)cc3)cc2)[C@@]12C(=O)Nc1ccc(I)cc12`, the composite z-score was found to be 0.989.

For the molecule `O=C1C[C@]2(c3ccc([N+](=O)[O-])cc3)C(=O)N(C3CC3)c3cc(CO)ccc3[C@H]2N1C1CCCCC1`, the composite z-score was -0.0618.

Molecule `CN(C)CCCNC(=O)[C@@]1(Cc2ccccc2I)c2ccccc2C(=O)N(C2CCCCC2)[C@H]1c1ccc(CO)cc1` displayed a composite z-score of 0.0863.

Consider `C=CCC(OC(C)=O)[C@@H]1[C@@H](N(Cc2cccc3ccccc23)C(=O)c2ccc(-c3ccccc3)cc2)c2cc(OCCCO)ccc2N1C(=O)Cc1ccc2ccccc2c1` (stereo partly specified), for which the composite z-score was -0.0303.

Molecule `COc1cc(C(O)C2C=CC3C(=O)N(c4ccccc4)C(=O)C3N2Nc2ccccc2F)cc(OC)c1OC` (stereo unspecified) yielded a composite z-score of -0.117.

As to `C=CCN1C(=O)[C@@]2(O[C@@H](CCn3cc([C@H](O)c4ccccc4)nn3)[C@H]([Si](C)(C)c3ccc(OC)cc3)[C@H]2C)c2cc(N3C(=O)c4cccc5cccc3c45)ccc21`, the composite z-score was -1.04.

With `COC(=O)[C@H](Cc1ccc(O)cc1)N[C@@H](/C=C/C1CC1)[C@H](O)Cc1ccccc1`, the composite z-score was -0.074.

Consider `COc1ccc([Si](C)(C)[C@@H]2[C@@H](CC(=O)N3CCC[C@H]3CO)O[C@]3(C(=O)N(Cc4cccc(N5CCCCC5=O)c4)c4ccccc43)[C@H]2C)cc1`, for which the composite z-score turned out to be 0.0941.

The molecule `O=C1C[C@@](C(=O)O)(c2ccc([N+](=O)[O-])cc2)[C@@H](c2ccc(CO)cc2)N1C1CCCCC1` came in with a composite z-score of 0.369.

`CCOC(=O)c1cn(C[C@H](Cc2ccccc2)NC(=O)N[C@H](CO)CCc2oc(C(C)=O)c(C(=O)OC)c2C(=O)OC)nn1` returned a composite z-score of 0.956.

Molecule `NCCCCCCNC(=O)[C@@H]1C[C@@H]2C(=O)N3CCC[C@H]3C(=O)N2[C@@H]1c1cccc(OCCO)c1` came in with a composite z-score of 0.405.

`COCCOC(=O)N1C(=O)[C@@]2(c3cc(C#CCCO)ccc31)[C@H](C(N)=O)[C@H]1C(=O)O[C@H](c3ccccc3)[C@H](c3ccccc3)N1[C@@H]2c1ccccc1OCCO` displayed a composite z-score of 0.375.
